# Mtb FBA inh = inhibits M. tuberculosis FBA enzyme; P9WQA3; purified M. tuberculosis FBA, fluorescence read-out; inhibition, % at 1 µM; 360,000 compounds, 2.3% hits; AID 588726; in the data active = inhibition above about 27%
# Target sequence (P9WQA3 whole entry, looked up): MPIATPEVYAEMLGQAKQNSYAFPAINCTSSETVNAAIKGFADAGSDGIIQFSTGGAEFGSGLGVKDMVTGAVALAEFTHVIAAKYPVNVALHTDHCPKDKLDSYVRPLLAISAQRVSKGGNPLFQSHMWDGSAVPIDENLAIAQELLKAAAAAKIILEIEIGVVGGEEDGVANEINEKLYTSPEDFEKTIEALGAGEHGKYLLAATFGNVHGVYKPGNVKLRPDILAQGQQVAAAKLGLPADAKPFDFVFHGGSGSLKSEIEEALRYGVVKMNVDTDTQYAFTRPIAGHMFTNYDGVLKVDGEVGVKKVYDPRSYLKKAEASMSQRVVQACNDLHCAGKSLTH
# Rv3671c protease = inhibits the M. tuberculosis serine protease Rv3671c. inhibition, % at 5.96 µM. AID 2606. P9WHR9. 320,000 compounds, 0.048% hits; in the data active = inhibition above about 38%;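 also: extracellular domain of Rv3671c used as enzyme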
# GDH-TPI inh = GDH-TPI coupled enzyme inhibition counter-screen; GDH-TPI coupled enzyme counterscreen, NADH absorbance; 360,000 compounds, 1.2% hits; inhibition, % at 4.8 µM; in the data active = inhibition above about 30%
# Mtb betalactam = beta-lactam sensitization of Mtb H37Rv; M. tuberculosis H37Rv growth with meropenem, percent inhibition; inhibition, % at 25 µM; 330,000 compounds, 0.27% hits; AID 434955; call rule not given here;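 also: growth measured after seven days incubation then overnight dye step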
# UGM FP inh = blocks M. tuberculosis UGM enzyme | AID 504406 | purified UGM, fluorescence polarization probe displacement | 320,000 compounds, 0.06% hits | P9WIQ1 | inhibition, % at 10 µM; in the data active = inhibition above about 10%, passing the limit was not always enough; inconclusive = no clear call, values can overlap the other calls
# Hits are given with their value; . = inactive; ? = inconclusive; / = no result shown; + = active, no number. This is a sample that favours compounds with a hit; in the whole collection about 3.5% have one here.
SMILES,Mtb FBA inh,Rv3671c protease,GDH-TPI inh,Mtb betalactam,UGM FP inh
CCOC(=O)C1=C(O)/C(=C/c2cn(CC(=O)NCC3CCCO3)c3ccccc23)SC1=Nc1ccc(C)cc1 (stereo not drawn),.,.,.,.,22
CC(=O)c1ccc(S(=O)(=O)N2CCCCC2C(=O)O)cc1 (stereo not drawn),.,.,.,.,.
COc1ccc2c(=O)c(-c3ccccc3C)c(C)oc2c1,.,.,.,.,.
O=C(COc1ccccc1Br)c1ccc2c(c1)OCO2,.,.,.,.,.
Cc1nn(C)c(C)c1/C=C1/SC(=S)NC1=O,.,.,34.5,.,.
Cc1ccc(Nc2nc(Cl)nc3ncn(C)c23)c(C)c1,.,/,.,/,/
CSC(=O)NC(=O)NC(=O)c1ccc([N+](=O)[O-])cc1,.,.,.,.,.
Cc1nn(CC(=O)Nc2ccc3c(c2)nc(CCN2CCCCC2)n3C)c(=O)c2ccccc12,.,.,.,.,/
O=C1[C@@H]2[C@@H](CN3CN(c4ccccc4)N=C(c4ccccc4)[C@@]23c2ccccc2)C(=O)N1c1ccccc1,34.5,/,.,/,/
Cc1cccc(-n2c(C)cc(/C=N/NC(=O)c3ccc(CN4CCOCC4)cc3)c2C)c1,.,.,45,.,.
C/C(=N\Nc1ccc([N+](=O)[O-])cc1[N+](=O)[O-])C(C)C(C)C (stereo not drawn),.,.,.,.,.
O=c1[nH]c(=S)c2ncn(-c3ccccc3)c2[nH]1,.,.,31,.,.
Cc1ccccc1/C=C/c1nc2ccccc2c(=O)[nH]1,.,.,33.5,.,.
O=Cc1ccc(-c2ccc(C(=O)O)cc2)o1,.,.,42,.,.
O=C(N/N=C/c1ccc([N+](=O)[O-])o1)c1ccncc1,.,.,.,.,.
COc1ccc(/C=N/NC(=O)c2ccc3c(c2)OCO3)c(C(=O)O)c1OC,.,.,33,.,.
N#C/C(=C/c1ccc(CNC(=O)C(=O)Nc2cc(Cl)cc(Cl)c2)o1)C(=O)NCc1cccnc1,.,.,.,.,.
COc1cc(OC)c(OC)cc1/C=N/NC(=O)c1ccc(=O)n(C)c1,.,.,54,.,.
COc1ccc(OC)c2c1CCC1(C2)NC(=O)NC1=O (stereo not drawn),.,/,/,/,/
CC(NC(=O)c1ccc(NS(C)(=O)=O)cc1)c1ccccc1 (stereo not drawn),.,.,.,.,.
CC(=O)c1ccc(N2CCN(S(=O)(=O)c3ccc4c(c3)C(Cl)(Cl)C(=O)N4)CC2)cc1,.,/,32.0,/,/
COc1ccccc1N1CCN(C(=O)c2cc3c(=O)n4ccccc4nc3s2)CC1,.,.,.,.,.
O=C1C=CN(Cc2ccccc2)C(c2ccccc2)C1 (stereo not drawn),.,.,35,.,.
O=C(c1ccc(Cl)cc1)N1CCC(C(=O)N2CCN(c3ncccn3)CC2)CC1,.,.,.,.,.
COC(=O)c1[nH]c2cccc(OC)c2c1NC(=O)CN1CC(C)OC(C)C1 (stereo not drawn),.,.,.,.,.
SMILES,Mtb FBA inh,Rv3671c protease,GDH-TPI inh,Mtb betalactam,UGM FP inh
Cn1cncc1C#Cc1ccc2cc(CCCO)oc(=O)c2c1,47.0,.,33.6,.,.
CCN(CC(=O)Nc1ccc([N+](=O)[O-])cc1OC)CC(=O)NC(C)(C)C,.,.,.,.,.
COc1ccccc1-c1coc2c(CN3CCN(C)CC3)c(O)ccc2c1=O,131.9,.,.,.,.
CCCC/C(C)=N/NC(=O)c1cn(-c2ccccc2)nc1-c1ccccc1,.,.,.,.,.
Cc1ccc(NC(=O)C(=O)NCc2ccc(/C=C(/C#N)C(=O)NCc3cccnc3)o2)cc1,.,.,32,.,.
O=C(Nc1cccc(C(F)(F)F)c1)/C(=C\c1ccco1)NC(=O)c1cccs1,.,.,34.6,?,.
COc1ccccc1N(C)S(=O)(=O)c1ccc(C(=O)N(C)Cc2ccc(OC(F)F)cc2)cc1,.,/,.,/,/
Cc1cc2nc(/C=C/c3cccnc3)[nH]c2cc1C,+,/,45,.,.
CC(C)Nc1oc(-c2cccc3ccccc23)nc1C#N,+,.,.,.,.
COP(=O)(OC)c1nc(-c2cccc3ccccc23)oc1NCc1ccccc1,191.9,.,.,.,.
COc1cccc(C2C3=C(CC(C)(C)CC3=O)Nc3cc4c(cc32)OCO4)c1 (stereo not drawn),.,.,.,.,.
COc1ccc(N=CC2=C(O)CC(C)(C)CC2=O)cc1,.,.,41.6,.,.
CCN(CC)C(=O)c1c(-c2ccccc2)oc2ccc(OC)cc12,.,.,.,.,.
O=C(c1ccco1)N1CCN(C2CN(Cc3ccc([N+](=O)[O-])cc3)S(=O)(=O)C2)CC1 (stereo not drawn),.,/,.,/,/
O=C(Nc1cccc(-c2cn3cccnc3n2)c1)c1cccs1,170,.,.,.,.
CCCCn1c2nc3ccccc3nc2c2c(=O)n(C(C)CC)cnc21 (stereo not drawn),.,.,.,.,.
O=C(CCN1C(=O)C2C3C=CC(C3)C2C1=O)NC1CCCCC1 (stereo not drawn),.,.,.,.,.

# From PubChem BioAssay
